From PubChem BioAssay
Potency and affinity values are given separately. Inconclusive results are not listed. The source made the active and inactive calls. Unless noted, no rule for the calls is given here.

Legend:
[1] = RMG-1 ovarian cancer cell viability loss – cherry-pick, dose response (AID 687029;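 active = signal drop whose fitted half-maximal concentration is at most twice the top valid dose, in every test run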;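 also: cells exposed to compound for 96 hours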)
[2] = IOSE-T80 viability loss, PAX8-independent line – cell-based, cherry-pick, selectivity assay for PAX8 inhibitor project, dose response (AID 687032;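 active = fitted half-maximal concentration for viability loss no higher than twice the top valid dose, in every repeat run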;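 also: cells exposed to compound for 96 h before reading; 0% = neutral control wells and -100% = 2 µM mitoxantrone kill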)
[3] = CMV-driven luciferase expression suppression in HEK293 – cell-based, luminescence, dry powder, counter-screen for Pax8 inhibitor project, dose response (AID 743020;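 active = signal-lowering compounds whose fitted half-maximal concentration is at or below twice the top tested dose in every run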;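 also: HEK293 cells stably expressing the CMV luciferase reporter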)
[4] = general cell-killing toxicity readout – plate reader, dry powder samples, cytotoxicity control for PAX8 inhibitor project, dose response (AID 743021)
[5] = OVCAR-3 cell viability loss – plate reader, dry powder samples, PAX8 inhibitor project, dose response (AID 743044); conditions: max activity: at 35 µM, hits give low values unless noted
[6] = toxicity toward immortalized ovarian surface epithelium – cell-based, plate reader, dry powder samples, cytotoxicity control for PAX8 inhibitor project, dose response (AID 743045);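 also: 0% = neutral control median and -100% = positive control median; more negative values mean more cell killing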
[7] = OVCAR8 cell viability loss – plate reader, dry powder samples, PAX8 project, dose response (AID 743197)
[8] = A2780 cell killing – plate reader, dry powder samples, cytotoxicity control, dose response (AID 743046);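 also: 0% = neutral control wells and -100% = cytotoxic reference compound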

Measured: max activity

Cc1ccc(S(=O)(=O)Nc2ccc3c(c2)C(=O)N([C@H](C)CO)C[C@@H](C)[C@H](CN(C)S(=O)(=O)c2ccc(C)cc2)OCCCC[C@H](C)O3)cc1
inactive: [1] | [2] | [3] | [4] | [5] 32.9% [at 0.26 µM, hits give low values] | [6] | [7]

O=C(C[C@H]1CC[C@@H]2[C@H](COC[C@H](O)CN2S(=O)(=O)c2cccc(F)c2)O1)Nc1ccc(-c2ccccc2)cc1
inactive: [1] | [2] | [3] | [4] | [5] 27.1% [at 0.5 µM, hits give low values] | [6] | [8]

C[C@H]1CCCCO[C@H](CN(C)C(=O)Nc2cccc3ccccc23)[C@@H](C)CN([C@@H](C)CO)C(=O)c2cc(NS(=O)(=O)c3ccc(F)cc3)ccc2O1
inactive: [1] | [2] | [3] | [4] | [5] 28.1% [at 0.5 µM, hits give low values] | [6] | [8]

C[C@@H]1CN([C@@H](C)CO)C(=O)c2cc(NC(=O)Cc3ccccc3)ccc2O[C@@H](C)CCCCO[C@H]1CN(C)Cc1ccc(C(F)(F)F)cc1
inactive: [1] | [2] | [3] | [4] | [5] -16.1% | [6] | [8]

C[C@@H]1CCCCO[C@H](CN(C)Cc2ccc(C(F)(F)F)cc2)[C@H](C)CN([C@@H](C)CO)C(=O)c2cc(NC(=O)Nc3ccc4c(c3)OCO4)ccc2O1
inactive: [1] | [2] | [3] | [4] | [6]

C[C@H](CO)N1C[C@H](C)[C@@H](CN(C)Cc2ccc(Cl)c(Cl)c2)Oc2ccc(NC(=O)Nc3ccc(C(F)(F)F)cc3)cc2CC1=O
inactive: [1] | [2] | [3] | [4] | [5] 17.7% [at 0.5 µM, hits give low values] | [6] | [8] | [7]

COc1ccc(CN(C)C[C@H]2OCCCC[C@H](C)Oc3ccc(NC(=O)Nc4ccc(C(F)(F)F)cc4)cc3C(=O)N([C@@H](C)CO)C[C@@H]2C)cc1
inactive: [1] | [2] | [3] | [4] | [5] -11.3% | [6] | [8]

C[C@@H]1CN([C@@H](C)CO)C(=O)c2cc(NC(=O)Cc3ccccc3)ccc2O[C@@H](C)CCCCO[C@@H]1CN(C)Cc1ccc(C(F)(F)F)cc1
inactive: [1] | [2] | [3] | [4] | [5] -8.58% | [6] | [8]

C[C@H](CO)N1C[C@H](C)[C@H](CN(C)S(=O)(=O)c2ccc(F)cc2)OCCCC[C@H](C)Oc2ccc(NS(=O)(=O)c3ccc(Cl)cc3)cc2C1=O
inactive: [1] | [2] | [3] | [4] | [5] -16.9% [at 4.2 µM, hits give low values] | [6] | [7]

C[C@H](CO)N1C[C@H](C)[C@@H](CN(C)Cc2ccc(Oc3ccccc3)cc2)Oc2ccc(NS(=O)(=O)c3ccc(F)cc3)cc2CC1=O
inactive: [1] | [2] | [3] | [4] | [5] -23.5% [at 4.2 µM, hits give low values] | [6] | [8]

O=C(C[C@@H]1CC[C@@H]2[C@H](COC[C@@H](O)CN2C(=O)Nc2ccc(Cl)c(Cl)c2)O1)NCc1ccc(Cl)cc1
inactive: [1] | [2] | [3] | [4] | [6]

C[C@H]1CN([C@@H](C)CO)C(=O)c2c(c3ccccc3n2C)-c2ccccc2CO[C@@H]1CN(C)Cc1cccc(C(F)(F)F)c1
inactive: [1] | [2] | [3] | [4] | [5] 14.4% [at 0.26 µM, hits give low values] | [6] | [8]

C[C@@H]1CN([C@@H](C)CO)C(=O)c2cc(NS(=O)(=O)c3ccc(F)cc3)ccc2O[C@@H](C)CCCCO[C@@H]1CN(C)Cc1ccc(C(F)(F)F)cc1
inactive: [1] | [2] | [3] | [4] | [6]

C[C@H]1CCCCO[C@H](CN(C)C(=O)Nc2ccc(C(F)(F)F)cc2)[C@@H](C)CN([C@@H](C)CO)C(=O)c2cc(NS(=O)(=O)c3ccccc3)ccc2O1
inactive: [1] | [2] | [3] | [4] | [5] -16.1% [at 8 µM, hits give low values] | [6] | [8]

COc1cccc(-c2ccc([C@H]3[C@@H](CO)N(C(=O)c4ccccn4)[C@H]3C#N)cc2)c1
inactive: [1] | [2] | [3] | [4] | [5] -40.2% | [6] | [8]

C[C@@H]1CN([C@H](C)CO)C(=O)c2cc(NS(=O)(=O)c3ccccc3)ccc2O[C@@H](C)CCCCO[C@@H]1CN(C)Cc1ccc(Cl)c(Cl)c1
inactive: [1] | [2] | [3] | [4] | [5] -20% [at 9 µM, hits give low values] | [6] | [8]

Cc1cccc(S(=O)(=O)N2CC[C@@H]3[C@H](CO)N(C)c4ccc(C#Cc5ccc(F)cc5)cc4[C@@H]32)c1
inactive: [1] | [2] | [3] | [4] | [5] -16.3% [at 30 µM, hits give low values] | [6] | [8]

O=C(C[C@@H]1CC[C@@H]2[C@H](COC[C@H](O)CN2Cc2ccc3c(c2)OCO3)O1)Nc1ccc(-c2ccccc2)cc1
inactive: [1] | [2] | [3] | [4] | [5] 25.3% [at 0.5 µM, hits give low values] | [6] | [8] | [7]

COc1ccc(C#Cc2ccc([C@@H]3[C@H](CO)N4CCCCN(C(=O)Nc5ccc(F)cc5)C[C@@H]34)cc2)cc1
inactive: [1] | [2] | [3] | [4] | [5] -123% [at 30 µM, hits give low values] | [6]

C[C@@H]1CN([C@H](C)CO)C(=O)c2cc(NC(=O)Nc3ccc(F)cc3)ccc2O[C@@H](C)CCCCO[C@H]1CN(C)C(=O)C1CCCCC1
inactive: [1] | [2] | [3] | [4] | [5] 11.9% [at 16 µM, hits give low values] | [6] | [7]

C[C@@H]1CCCCO[C@@H](CN(C)Cc2ccc(C(F)(F)F)cc2)[C@H](C)CN([C@H](C)CO)C(=O)c2cc(NS(=O)(=O)c3ccccc3)ccc2O1
inactive: [1] | [2] | [3] | [4] | [5] -29.5% | [6] | [8]

C[C@@H]1CN([C@@H](C)CO)C(=O)Cc2cc(NS(=O)(=O)c3ccc(Cl)cc3)ccc2O[C@H]1CN(C)Cc1ccc(Cl)c(Cl)c1
inactive: [1] | [2] | [3] | [4] | [5] 11% [at 16 µM, hits give low values] | [6] | [8] | [7]

C[C@H](CO)N1C[C@H](C)[C@H](CN(C)Cc2ccc(Cl)c(Cl)c2)OCCCC[C@H](C)Oc2ccc(NC(=O)Nc3ccc(C(F)(F)F)cc3)cc2C1=O
inactive: [1] | [2] | [3] | [4] | [5] 27.7% [at 2.1 µM, hits give low values] | [6] | [8]

O=C(C[C@H]1CC[C@H]2[C@@H](COC[C@@H](O)CN2Cc2ccc3c(c2)OCO3)O1)Nc1ccc(-c2ccccc2)cc1
inactive: [1] | [2] | [3] | [4] | [5] 60.4% [at 2.1 µM, hits give low values] | [6] | [8] | [7]
